The inhibition is the relative decrease from the control value, in per cent.

In the first assay the target is Casein kinase I isoform gamma-1 (Homo sapiens) (UniProt Q9HCP0). The settings on record: at 0.1 µM.
Sequence of Casein kinase I isoform gamma-1 (Homo sapiens) (Q9HCP0 whole entry, looked up, canonical isoform): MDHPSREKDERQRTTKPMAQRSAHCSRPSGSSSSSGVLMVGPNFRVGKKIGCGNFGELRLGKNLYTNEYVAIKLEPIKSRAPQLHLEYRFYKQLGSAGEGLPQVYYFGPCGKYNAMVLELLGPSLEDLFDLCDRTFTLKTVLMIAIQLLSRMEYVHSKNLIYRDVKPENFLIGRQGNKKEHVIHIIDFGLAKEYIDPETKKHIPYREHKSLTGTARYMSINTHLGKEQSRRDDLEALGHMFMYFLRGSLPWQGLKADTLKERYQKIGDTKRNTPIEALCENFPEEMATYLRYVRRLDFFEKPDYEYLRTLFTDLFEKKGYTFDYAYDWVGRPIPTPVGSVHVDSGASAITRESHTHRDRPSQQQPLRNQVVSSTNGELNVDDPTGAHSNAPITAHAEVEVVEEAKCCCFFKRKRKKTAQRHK
In the case of `COc1ccc2ncn(-c3cc(O[C@H](C)c4ccccc4Cl)c(C(N)=O)s3)c2c1`, the inhibition was determined as 0.39%.
Same read-out and setting: in the case of `C#Cc1cccc(Nc2ncnc3ccc(OCCCCNCCS(C)(=O)=O)cc23)c1` it was 0.79%.
Consider `NS(=O)(=O)c1ccc(Nc2cc(-c3ccc(O)c(F)c3)n[nH]2)cc1`, for which the inhibition is -2%.
Same read-out and setting: the same measure for `C[C@@H](Oc1cc(-n2cnc3ccc(OCC4CCN(C)CC4)cc32)sc1C(N)=O)c1ccccc1Cl`: 5.29%; for `Fc1ccc(-c2ncn(CCCN3CCOCC3)c2-c2ccncc2)cc1`: 0.8%; for `NS(=O)(=O)c1ccc(N/N=C2\C(=O)Nc3ccc(C(=O)NCCCn4ccnc4)cc32)cc1`: 5.08%.
For `COc1ccc2cc(-c3c(-c4ccncc4)nc(-c4ccc(S(C)(=O)=O)cc4C)n3C)ccc2c1`, the inhibition amounted to 3.35%.
Regarding `Clc1ccc(CNc2nccc(-c3cnn4ncccc34)n2)cc1`, the inhibition was determined as 0.12%.
Still for that read-out and setting: the same measure for `COC(=O)Nc1nc2ccc(Sc3ccc(NC(=O)Nc4cc(C(F)(F)F)ccc4F)cc3)cc2[nH]1`: -0.12%; for `Fc1ccc(-c2ncn(C3CCNCC3)c2-c2ccnc(Oc3ccc4c(c3)OCO4)n2)cc1`: 5.84%; for `Cc1ccc(C(=O)NC(C)C)cc1-c1ccc(C(=O)NCC2CC2)cc1`: -2.95%.
Still for that read-out and setting: the same measure for `CCS(=O)(=O)c1ccc(OC)c(Nc2ncc(-c3ccccc3Cl)o2)c1`: 0.27%; for `NC(=O)c1cc(-c2ccncc2)cc(-c2ccccc2)c1N`: 4.75%; for `c1ccc(-c2n[nH]cc2-c2ccnc(-c3ccc(OCCN4CCOCC4)cc3)c2)nc1`: -1.07%.
With `Cc1ccc(C(=O)NC2CCC2)cc1-c1ccc(C(=O)NCC2CC2)cc1`, the inhibition came out at 2.64%.
In the case of `CN(c1ccc(NC(=O)Nc2c(Cl)cccc2Cl)cc1)c1ccnc(Nc2cccc(CS(C)(=O)=O)c2)n1`, the inhibition came out at 0.39%.
Still for that read-out and setting: in the case of `CS(=O)(=O)CCNCc1cc(-c2cc3c(Nc4ccc(OCc5cccc(F)c5)c(Cl)c4)ncnc3s2)cs1` it was 3.81%; in that of `Fc1ccc(-c2c(-c3ccncc3)nc3n2CCS3)cc1`, -1.2%; in that of `Cc1ccc(NC(=O)c2ccoc2)cc1-c1ccc(C(=O)NCC2CC2)cc1`, 2.78%.
Turning to `NS(=O)(=O)c1ccc(N/N=C2\C(=O)Nc3ccc(-c4cnco4)cc32)cc1`, the inhibition was -2.5%.
Same read-out and setting: the same measure for `O=C(Nc1n[nH]c2cc(-c3cc(F)ccc3F)ccc12)C1CC1`: 3.28%; for `Nc1nccc(-c2c(-c3ccc(F)cc3)ncn2C2CCC(O)CC2)n1` (stereo not drawn): -1.19%.
As to `C[C@@H](Oc1cc(-n2cnc3ccc(OC4CCN(C)CC4)cc32)sc1C(N)=O)c1ccccc1Cl`, the inhibition is 0.61%.
Still for that read-out and setting: the same measure for `CCS(=O)(=O)c1ccc(OC)c(Nc2ncc(-c3cccc(-c4ccccc4F)c3)o2)c1`: 0.32%.
In the case of `O=C1Nc2ccc(I)cc2C1=Cc1cc(Br)c(O)c(Br)c1`, the inhibition was determined as 3.7%.
Turning to `COc1cccc(/C=N/Nc2ncnc3c2cnn3-c2cccc(OC)c2)c1`, the inhibition was 2.82%.
Regarding `COc1cc2ncn(-c3cc(OCc4cccs4)c(C(N)=O)s3)c2cc1OC`, the inhibition was -0.26%.
Same read-out and setting: the same measure for `NC(=O)c1ccc(Oc2nccc(-c3c(-c4ccc(F)cc4)ncn3C3CCNCC3)n2)cc1`: 5.2%.
Turning to `CN(C)CCCNc1nccc(-c2c(-c3ccc(F)cc3)nn3cc(C(F)(F)F)ccc23)n1`, the inhibition is -2.45%.
On to `O=C1NC(=O)C(c2cccc(Cl)c2)=C1Nc1ccc(Cl)c(C(=O)O)c1`, for which the inhibition is 2.32%.
The same measure, in the same setting: in the case of `NC(=O)Cc1ccccc1Oc1nccc(-c2c(-c3ccc(F)cc3)ncn2C2CCNCC2)n1` it was 4.95%; in that of `Fc1ccc(-c2ncn(C3CCNCC3)c2-c2ccnc(Oc3ccc(F)c(F)c3)n2)cc1`, 0.31%; in that of `O=C(Nc1n[nH]c2cc(-c3ccccc3)ccc12)C1CC1`, 5.13%.
Take `Cc1nnc(-c2ccc(C)c(-c3ccc(C(=O)NCc4ccc(Cl)cc4)cc3)c2)o1`: the inhibition came to 0.71%.

The target is the same in another assay. The settings on record: at 1 µM.
On to `COc1ccc2ncn(-c3cc(O[C@H](C)c4ccccc4Cl)c(C(N)=O)s3)c2c1`, for which the inhibition was -0.54%.
Consider `C#Cc1cccc(Nc2ncnc3ccc(OCCCCNCCS(C)(=O)=O)cc23)c1`, for which the inhibition turned out to be 1.77%.
`NS(=O)(=O)c1ccc(Nc2cc(-c3ccc(O)c(F)c3)n[nH]2)cc1`: the inhibition came to 0.81%.
With `C[C@@H](Oc1cc(-n2cnc3ccc(OCC4CCN(C)CC4)cc32)sc1C(N)=O)c1ccccc1Cl`, the inhibition is 8.54%.
The same measure, in the same setting: the same measure for `Fc1ccc(-c2ncn(CCCN3CCOCC3)c2-c2ccncc2)cc1`: 1.79%; for `NS(=O)(=O)c1ccc(N/N=C2\C(=O)Nc3ccc(C(=O)NCCCn4ccnc4)cc32)cc1`: 10.8%; for `COc1ccc2cc(-c3c(-c4ccncc4)nc(-c4ccc(S(C)(=O)=O)cc4C)n3C)ccc2c1`: 4.23%.
For `Clc1ccc(CNc2nccc(-c3cnn4ncccc34)n2)cc1`, the inhibition was 7.72%.
Regarding `COC(=O)Nc1nc2ccc(Sc3ccc(NC(=O)Nc4cc(C(F)(F)F)ccc4F)cc3)cc2[nH]1`, the inhibition came to 0.47%.
The same measure, in the same setting: in the case of `Fc1ccc(-c2ncn(C3CCNCC3)c2-c2ccnc(Oc3ccc4c(c3)OCO4)n2)cc1` it was 13.1%; in that of `Cc1ccc(C(=O)NC(C)C)cc1-c1ccc(C(=O)NCC2CC2)cc1`, -2.32%; in that of `CCS(=O)(=O)c1ccc(OC)c(Nc2ncc(-c3ccccc3Cl)o2)c1`, 0.86%.
On the same count and under the same terms, in the case of `NC(=O)c1cc(-c2ccncc2)cc(-c2ccccc2)c1N` it was 5.37%; in that of `c1ccc(-c2n[nH]cc2-c2ccnc(-c3ccc(OCCN4CCOCC4)cc3)c2)nc1`, -0.62%; in that of `Cc1ccc(C(=O)NC2CCC2)cc1-c1ccc(C(=O)NCC2CC2)cc1`, 3.13%.
As for `CN(c1ccc(NC(=O)Nc2c(Cl)cccc2Cl)cc1)c1ccnc(Nc2cccc(CS(C)(=O)=O)c2)n1`, the inhibition is 1.32%.
Still for that read-out and setting: the same measure for `CS(=O)(=O)CCNCc1cc(-c2cc3c(Nc4ccc(OCc5cccc(F)c5)c(Cl)c4)ncnc3s2)cs1`: 4.73%; for `Fc1ccc(-c2c(-c3ccncc3)nc3n2CCS3)cc1`: -0.38%; for `Cc1ccc(NC(=O)c2ccoc2)cc1-c1ccc(C(=O)NCC2CC2)cc1`: 3.5%.
On the same count and under the same terms, the same measure for `NS(=O)(=O)c1ccc(N/N=C2\C(=O)Nc3ccc(-c4cnco4)cc32)cc1`: -1.7%.
Same read-out and setting: the same measure for `O=C(Nc1n[nH]c2cc(-c3cc(F)ccc3F)ccc12)C1CC1`: 3.73%; for `Nc1nccc(-c2c(-c3ccc(F)cc3)ncn2C2CCC(O)CC2)n1` (stereo not drawn): 5.79%; for `C[C@@H](Oc1cc(-n2cnc3ccc(OC4CCN(C)CC4)cc32)sc1C(N)=O)c1ccccc1Cl`: -0.21%.
Take `CCS(=O)(=O)c1ccc(OC)c(Nc2ncc(-c3cccc(-c4ccccc4F)c3)o2)c1`: the inhibition was found to be 0.08%.
On the same count and under the same terms, in the case of `O=C1Nc2ccc(I)cc2C1=Cc1cc(Br)c(O)c(Br)c1` it was 5.38%; in that of `COc1cccc(/C=N/Nc2ncnc3c2cnn3-c2cccc(OC)c2)c1`, 3.51%.
Take `COc1cc2ncn(-c3cc(OCc4cccs4)c(C(N)=O)s3)c2cc1OC`: the inhibition is -1.01%.
Regarding `NC(=O)c1ccc(Oc2nccc(-c3c(-c4ccc(F)cc4)ncn3C3CCNCC3)n2)cc1`, the inhibition turned out to be 9.98%.
Still for that read-out and setting: the same measure for `CN(C)CCCNc1nccc(-c2c(-c3ccc(F)cc3)nn3cc(C(F)(F)F)ccc23)n1`: -1.14%; for `O=C1NC(=O)C(c2cccc(Cl)c2)=C1Nc1ccc(Cl)c(C(=O)O)c1`: 1.79%; for `NC(=O)Cc1ccccc1Oc1nccc(-c2c(-c3ccc(F)cc3)ncn2C2CCNCC2)n1`: 10.3%.
`Fc1ccc(-c2ncn(C3CCNCC3)c2-c2ccnc(Oc3ccc(F)c(F)c3)n2)cc1`: the inhibition came out at 2.33%.
The same measure, in the same setting: the same measure for `O=C(Nc1n[nH]c2cc(-c3ccccc3)ccc12)C1CC1`: 5.75%.
The same measure, in the same setting: in the case of `Cc1nnc(-c2ccc(C)c(-c3ccc(C(=O)NCc4ccc(Cl)cc4)cc3)c2)o1` it was 2.06%.

These data come from ChEMBL document CHEMBL1961873, “Compounds: GSK PKIS; Assays: Nanosyn kinase panel” (2012).
